Values joined by “and” are separate entries in the source; they are usually repeats but may differ in a detail not shown here. Identical values can stand only once. Results filed as inconclusive are left out. Where a call stands in place of a potency, no number is given. Active and inactive are the calls of the source. Calls follow the shape of the dose curve; as a rule, active = well fitted curve in the direction sought with a large enough effect; inconclusive = small, poorly fitted or top-dose-only effect, or another doubt; inactive = no such curve, though single readings can be large; an effect the other way counts as inactive or inconclusive.
Key:
[1] = Primary qHTS for inhibitors of nuclear receptor binding SET domain protein 2 (NSD2) in an RCH-ACV wild type WT cells (2C) (AID 1645877); details: RCH-ACV (leukaemia line) NSD2 WT (2C) viability, CellTiter-Glo, 72 h; series mostly up to 44.9 µM; also: nearly all actives have a fitted effect of over 70% in size; also: potency is read from the fitted curve at half-maximal effect
[2] = molecular target: Glutathione peroxidase 1 (Homo sapiens) (UniProt P07203); test: Primary qHTS Assay for Inhibitors of Recombinant Selenoprotein Glutathione Peroxidase 1 (GPX1) (AID 1845191); details: recombinant GPX1, GR-coupled NADPH fluorescence, 15 min; series mostly up to 48.8 µM; also: nearly all actives have a fitted effect of over 65% in size
Procedure, shortened: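 GR-coupled readout: NADPH consumption tracked by fluorescence, ex 340/em 450 nm, at t=0 and after 15 min at RT. Final mix 10 nM GPX1, 1 mM GSH, 0.5 mM CHP, 0.5 mM NADPH, 100 nM GR, 0.01% BSA, following 30 min enzyme–compound preincubation.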

[3] = molecular target: Phospholipid hydroperoxide glutathione peroxidase GPX4 (Homo sapiens) (UniProt P36969); test: Primary qHTS Assay for Inhibitors of Recombinant Selenoprotein Glutathione Peroxidase 4 (GPX4) (AID 1845192); details: recombinant GPX4, GR-coupled NADPH fluorescence, 15 min; series mostly up to 50 µM; also: nearly all actives have a fitted effect of over 65% in size
Procedure, shortened: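 Steps: GPX4 plus compound, 30 min RT; add GR/GSH/NADPH master mix; start with cumene hydroperoxide; read 340/450 nm fluorescence at 0 and 15 min. Finals were 200 nM GPX4, 1 mM GSH, 0.5 mM CHP, 0.5 mM NADPH, 100 nM GR.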

[4] = NCATS anti-infectives library activity on HEK293 viability as a counter-qHTS vs the C. elegans viability qHTS (AID 1745854); details: HEK293 viability counter-screen; series mostly up to 41.8 µM
Procedure, shortened: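 Cytotoxicity counter-screen to a worm viability qHTS: CellTiter-Glo luminescence read 10 min after reagent addition. Compounds (final up to 41.7 uM, a 1:5 dilution series) incubated 24 hr at 37C with 1,500 HEK293 cells per well; digitonin control.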

[5] = molecular target: Luciferin 4-monooxygenase (Photinus pyralis) (UniProt P08659); test: Primary firefly luciferase (FLuc) qHTS assay for identification of artifact compounds. (AID 1845220); details: purified firefly luciferase, luminescence, 5 min; series mostly up to 54.1 µM; also: nearly all actives have a fitted effect of over 60% in size
Procedure, shortened: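 Titrated compounds were incubated 15 min at RT, protected from light, with luciferin and ATP at 10 uM; reaction started with 10 nM FLuc, luminescence imaged at 5 min, and concentration-response fitted by Hill equation.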

[6] = Primary fluorescence-based thiol-reactive (MSTI) qHTS assay for identification of artifact compounds. (AID 1845221); details: MSTI thiol-reactivity probe, 1 h; series mostly up to 53.8 µM; also: nearly all actives have a fitted effect of over 65% in size; also: potency is read from the fitted curve at half-maximal effect
Procedure, shortened: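 A multi-concentration qHTS design tested compounds against 4 uM MSTI, pH 7.4 phosphate-buffered saline. Plates were protected from light for 1 h at room temperature before imaging fluorescence.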

[7] = test system: Nanoluciferase (engineered Oplophorus gracilirostris luciferase); test: Primary Nanoluciferase (NLuc) qHTS assay for identification of artifact compounds. (AID 1845222); details: NLuc-conditioned medium, Nano-Glo luminescence, 5 min; series mostly up to 54.1 µM; also: potency is read from the fitted curve at half-maximal effect
Procedure, shortened: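 qHTS format, against NLuc in S16 cell-conditioned medium. Nano-Glo substrate 1:100 was added after 15 min at room temperature. Luminescence was taken after a further 5 min.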

[8] = Primary redox qHTS assay for identification of artifact compounds. (AID 1845223); details: Amplex Red/HRP redox cycling with DTT, fluorescence; series mostly up to 53.8 µM
Procedure, shortened: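 Redox-cycling detection via DTT (250 uM final) oxidation coupled to Amplex Red (25 uM)/HRP (250 mU/mL) in HBSS. 15 min preincubation plus 30 min after DTT, room temperature. Ex/Em 525/598 nm; 4-parameter Hill fit against DMSO and 10 uM DA3003.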

Sequence of Phospholipid hydroperoxide glutathione peroxidase GPX4 (Homo sapiens) (P36969 whole entry, looked up): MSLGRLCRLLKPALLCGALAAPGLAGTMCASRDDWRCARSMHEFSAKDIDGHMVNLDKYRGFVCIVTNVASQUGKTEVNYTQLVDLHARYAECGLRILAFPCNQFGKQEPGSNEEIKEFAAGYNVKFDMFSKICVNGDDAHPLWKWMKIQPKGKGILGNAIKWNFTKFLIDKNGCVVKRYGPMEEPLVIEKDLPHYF
Sequence of Glutathione peroxidase 1 (Homo sapiens) (P07203 whole entry, looked up): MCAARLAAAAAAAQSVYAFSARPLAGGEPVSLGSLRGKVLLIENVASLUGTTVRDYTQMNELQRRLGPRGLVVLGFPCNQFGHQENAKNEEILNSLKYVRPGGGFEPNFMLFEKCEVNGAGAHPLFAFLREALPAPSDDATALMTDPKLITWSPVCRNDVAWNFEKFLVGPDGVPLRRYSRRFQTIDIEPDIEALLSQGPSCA

Row | SMILES | Potency [1] | Potency [2] | Potency [3] | Potency [4] | Potency [5] | Potency [6] | Potency [7] | Potency [8]
1 | COc1cc2ncn(-c3cc(OCc4ccccc4C(F)(F)F)c(C(N)=O)s3)c2cc1OC | 794 nM (active) and 1.18 µM (active) | inactive | inactive | – | – | – | – | –
2 | COc1ccc(CC2c3cc(OC)c(OC)cc3CC[N+]2(C)CCC(=O)OCCCCCOC(=O)CC[N+]2(C)CCc3cc(OC)c(OC)cc3C2Cc2ccc(OC)c(OC)c2)cc1OC (configuration not stated) | 23.5 µM (active) | inactive | inactive | – | – | – | – | –
3 | CN1CCN(c2cc(C(=O)Nc3ccc4c(c3)-c3c(c(C(N)=O)nn3-c3ccc(F)cc3)CC4)c(Cl)cn2)CC1 | 8.33 µM (active) | inactive | inactive | – | – | – | – | –
4 | Nc1nc(-c2nn(Cc3ccccc3F)c3ncccc23)nc(N)c1N1CCOCC1 | inactive | inactive | inactive | – | – | – | – | –
5 | O=C(CCCCCCNC(=O)c1cnc(N(c2ccccc2)c2ccccc2)nc1)NO | 365 nM (active) and 2.09 µM (active) | inactive | – | inactive | inactive | inactive | inactive | –
6 | O=C(NCCS(=O)(=O)c1ccc(C(F)(F)F)cn1)c1ccc(Cl)cc1 | inactive | inactive | inactive | – | – | – | – | –
7 | C=CC(=O)Nc1cc2c(Nc3ccc(F)c(Cl)c3)ncnc2cc1C#CC(C)(C)N1CCN(C)CC1 | 2.63 µM (active) | inactive | inactive | – | – | – | – | –
8 | CC(C)c1ccc(Cn2ccc3c4c(N)nc(NC5CC5)nc4ccc32)cc1 | 0.417 µM (active) | inactive | – | – | – | – | – | –
9 | CN1CC[C@@H](c2c(O)cc(O)c3c(=O)cc(-c4ccccc4Cl)oc23)[C@@H](O)C1 | 0.332 µM (active) | inactive | inactive | – | – | – | – | –
10 | Cc1[nH]nc2ccc(-c3cncc(OC[C@@H](N)Cc4ccccc4)c3)cc12 | 326 nM (active) and 186 nM (active) | inactive | inactive | – | inactive | inactive | inactive | inactive
11 | Cc1cnc(-c2cnc(NCCNc3ccc(C#N)cn3)nc2-c2ccc(Cl)cc2Cl)[nH]1 | 3.25 µM (active) and 3.72 µM (active) | inactive | inactive | – | inactive | inactive | 3380 nM (active) | –
12 | Cc1cc(C(=O)N2CCN(c3cccc(Cl)c3)CC2)n(-c2ccccc2)n1 | 1.32 µM (active) | inactive | inactive | – | inactive | inactive | inactive | inactive
13 | CNC(=O)c1ccccc1Nc1nc(Nc2ccc(N3CCOCC3)cc2OC)ncc1Cl | 649 nM (active) and 1.05 µM (active) | inactive | inactive | – | inactive | 1890 nM (active) | inactive | inactive
14 | O=C(Nc1cn[nH]c1-c1nc2ccc(CN3CCOCC3)cc2[nH]1)NC1CC1 | 64.9 nM (active) and 58 nM (active) and 59 nM (active) | inactive | inactive | – | inactive | inactive | inactive | inactive
15 | COc1ccc(OC)c(-c2nnc3ccc(-c4ccc(OC)c(O[C@@H]5CCOC5)c4)nn23)c1 | 2.95 µM (active) | inactive | inactive | – | inactive | inactive | inactive | –
16 | COc1ccc(F)c(F)c1C(=O)c1cnc(NC2CCN(S(C)(=O)=O)CC2)nc1N | 325 nM (active) and 525 nM (active) | inactive | inactive | – | inactive | inactive | inactive | –
17 | COc1ccc(C(=O)CC2(O)C(=O)Nc3c(Cl)ccc(Cl)c32)cc1 (configuration not stated) | 1.83 µM (active) | inactive | inactive | – | inactive | inactive | inactive | inactive
18 | COC(=O)Nc1nc2ccc(C(=O)c3ccc(F)cc3)cc2[nH]1 | 1.03 µM (active) and 372 nM (active) | inactive | inactive | – | inactive | inactive | inactive | inactive
19 | CCN(CC)CCNC(=O)c1ccc2nc(-c3ccccc3)c(-c3ccc(CN4CCC(n5c(=O)[nH]c6ccccc65)CC4)cc3)nc2c1 | 2.58 µM (active) and 4.17 µM (active) | inactive | inactive | – | inactive | inactive | inactive | inactive
20 | CNC(=O)c1cc(Oc2ccc(NC(=O)Nc3cc(C(C)(C)C)nn3-c3ccc4ncccc4c3)c(F)c2)ccn1 | 7.28 µM (active) and 5.25 µM (active) | inactive | inactive | – | inactive | inactive | inactive | –
21 | CCc1cc2c(cc1N1CCC(N3CCOCC3)CC1)C(C)(C)c1[nH]c3cc(C#N)ccc3c1C2=O | 1.42 µM (active) | inactive | inactive | – | inactive | inactive | inactive | –
22 | NCC(=O)Nc1ccc(-n2nc(C(F)(F)F)cc2-c2ccc3c(ccc4ccccc43)c2)cc1 | 4.09 µM (active) and 2.09 µM (active) | inactive | inactive | – | inactive | inactive | inactive | –
23 | Cc1nc(N)ncc1-c1nc(N2CCOCC2)c2sc(C(C)(C)O)cc2n1 | 115 nM (active) and 468 nM (active) | inactive | inactive | – | inactive | inactive | inactive | inactive
24 | CCCCCCCCCC(=O)N[C@@H](Cc1c[nH]c2ccccc12)C(=O)N[C@H](CC(N)=O)C(=O)N[C@@H](CC(=O)O)C(=O)N[C@@H]1C(=O)NCC(=O)N[C@@H](CCCN)C(=O)N[C@@H](CC(=O)O)C(=O)N[C@H](C)C(=O)N[C@@H](CC(=O)O)C(=O)NCC(=O)N[C@H](CO)C(=O)N[C@@H]([C@@H](C)CC(=O)O)C(=O)N[C@@H](CC(=O)c2ccccc2N)C(=O)O[C@@H]1C | inactive | inactive | inactive | – | inactive | inactive | inactive | –

From PubChem BioAssay (NCATS)
